# In the supplement of paper PMC4466140:
# ± gives the standard deviation of the averaged measurements.
# B1: unnamed (peptide)
# chain: VSKLRSPNTPRRLRK
# Biological target: AgAbp1
# Assay: SPOT peptide array binding signal intensity (averaged, normalized) (arbitrary units (background-subtracted, floor 0; scale differs between SH3 domains)); higher = stronger binding of the SH3 domain to the peptide
# How it was run: (§1)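 Binding signal refers to normalized, background-subtracted spot intensity averaged over replicates, expressed in arbitrary units that differ between domains. GST-fused SH3 domains from four yeast species were incubated at 10 μg/ml overnight at 4°C on cellulose membranes of synthetic 15-mer peptides with cysteines replaced by serines. Bound protein was detected with anti-GST antibody, an HRP anti-mouse secondary and luminol, and quantified with Genespotter.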
row,Binder,SPOT peptide array binding signal intensity
1,B1,210 ± 71

# Biological target: AgBbc1
# Assay: as above
# How it was run: as §1
row,Binder,SPOT peptide array binding signal intensity
1,B1,284 ± 140

# Biological target: AgBem1-D1
# Assay: as above
# How it was run: as §1
row,Binder,SPOT peptide array binding signal intensity
1,B1,116 ± 54

# Biological target: AgBzz1-D1
# Assay: as above
# How it was run: as §1
row,Binder,SPOT peptide array binding signal intensity
1,B1,65.5 ± 29

# Biological target: AgBzz1-D2
# Assay: as above
# How it was run: as §1
row,Binder,SPOT peptide array binding signal intensity
1,B1,44.8 ± 5.3

# Biological target: AgCyk3
# Assay: as above
# How it was run: as §1
row,Binder,SPOT peptide array binding signal intensity
1,B1,7 ± 0.71

# Biological target: AgFus1
# Assay: as above
# How it was run: as §1
row,Binder,SPOT peptide array binding signal intensity
1,B1,192 ± 110

# Biological target: AgHof1
# Assay: as above
# How it was run: as §1
row,Binder,SPOT peptide array binding signal intensity
1,B1,68 ± 14

# Biological target: AgHse1
# Assay: as above
# How it was run: as §1
row,Binder,SPOT peptide array binding signal intensity
1,B1,352 ± 230

# Biological target: AgLsb1
# Assay: as above
# How it was run: as §1
row,Binder,SPOT peptide array binding signal intensity
1,B1,3.38 ± 4.1

# Biological target: AgLsb4
# Assay: as above
# How it was run: as §1
row,Binder,SPOT peptide array binding signal intensity
1,B1,48.8 ± 16

# Biological target: AgMyo5
# Assay: as above
# How it was run: as §1
row,Binder,SPOT peptide array binding signal intensity
1,B1,2.75 ± 2.5

# Biological target: AgNbp2
# Assay: as above
# How it was run: as §1
row,Binder,SPOT peptide array binding signal intensity
1,B1,84.2 ± 8.8

# Biological target: AgRvs167
# Assay: as above
# How it was run: as §1
row,Binder,SPOT peptide array binding signal intensity
1,B1,9.83 ± 2.1

# Biological target: AgSho1
# Assay: as above
# How it was run: as §1
row,Binder,SPOT peptide array binding signal intensity
1,B1,13 ± 2.8

# Biological target: AgSla1-D1-D2
# Assay: as above
# How it was run: as §1
row,Binder,SPOT peptide array binding signal intensity
1,B1,334 ± 170

# Biological target: AgSla1-D3
# Assay: as above
# How it was run: as §1
row,Binder,SPOT peptide array binding signal intensity
1,B1,8.88 ± 5.8

# Biological target: CaAbp1-D1
# Assay: as above
# How it was run: as §1
row,Binder,SPOT peptide array binding signal intensity
1,B1,897 ± 89

# Biological target: CaAbp1-D2
# Assay: as above
# How it was run: as §1
row,Binder,SPOT peptide array binding signal intensity
1,B1,576 ± 100

# Biological target: CaBbc1
# Assay: as above
# How it was run: as §1
row,Binder,SPOT peptide array binding signal intensity
1,B1,863 ± 130

# Biological target: CaBem1-D1
# Assay: as above
# How it was run: as §1
row,Binder,SPOT peptide array binding signal intensity
1,B1,64 ± 8.5

# Biological target: CaBzz1-D1
# Assay: as above
# How it was run: as §1
row,Binder,SPOT peptide array binding signal intensity
1,B1,156 ± 7.4

# Biological target: CaBzz1-D2
# Assay: as above
# How it was run: as §1
row,Binder,SPOT peptide array binding signal intensity
1,B1,146 ± 120

# Biological target: CaCyk3
# Assay: as above
# How it was run: as §1
row,Binder,SPOT peptide array binding signal intensity
1,B1,47.2 ± 1.1

# Biological target: CaFus1
# Assay: as above
# How it was run: as §1
row,Binder,SPOT peptide array binding signal intensity
1,B1,230 ± 22

# Biological target: CaHof1
# Assay: as above
# How it was run: as §1
row,Binder,SPOT peptide array binding signal intensity
1,B1,0.5 ± 0.71

# Biological target: CaHse1
# Assay: as above
# How it was run: as §1
row,Binder,SPOT peptide array binding signal intensity
1,B1,4.62 ± 3.4

# Biological target: CaLsb1
# Assay: as above
# How it was run: as §1
row,Binder,SPOT peptide array binding signal intensity
1,B1,0.75 ± 0.35

# Biological target: CaLsb4
# Assay: as above
# How it was run: as §1
row,Binder,SPOT peptide array binding signal intensity
1,B1,778 ± 490

# Biological target: CaMyo5
# Assay: as above
# How it was run: as §1
row,Binder,SPOT peptide array binding signal intensity
1,B1,3.38 ± 0.18

# Biological target: CaNbp2
# Assay: as above
# How it was run: as §1
row,Binder,SPOT peptide array binding signal intensity
1,B1,166 ± 86

# Biological target: CaRvs167
# Assay: as above
# How it was run: as §1
row,Binder,SPOT peptide array binding signal intensity
1,B1,23.8 ± 10

# Biological target: CaRvs167-3
# Assay: as above
# How it was run: as §1
row,Binder,SPOT peptide array binding signal intensity
1,B1,28.2 ± 2.5

# Biological target: CaSho1
# Assay: as above
# How it was run: as §1
row,Binder,SPOT peptide array binding signal intensity
1,B1,131 ± 3.9

# Biological target: CaSla1-D1-D2
# Assay: as above
# How it was run: as §1
row,Binder,SPOT peptide array binding signal intensity
1,B1,270 ± 140

# Biological target: CaSla1-D3
# Assay: as above
# How it was run: as §1
row,Binder,SPOT peptide array binding signal intensity
1,B1,3.88 ± 0.53

# Biological target: ScAbp1
# Assay: as above
# How it was run: as §1
row,Binder,SPOT peptide array binding signal intensity
1,B1,41 ± 23

# Biological target: ScBbc1
# Assay: as above
# How it was run: as §1
row,Binder,SPOT peptide array binding signal intensity
1,B1,266 ± 81

# Biological target: ScBem1-D1
# Assay: as above
# How it was run: as §1
row,Binder,SPOT peptide array binding signal intensity
1,B1,25.2 ± 17

# Biological target: ScBzz1-D1
# Assay: as above
# How it was run: as §1
row,Binder,SPOT peptide array binding signal intensity
1,B1,23 ± 9.9

# Biological target: ScBzz1-D2
# Assay: as above
# How it was run: as §1
row,Binder,SPOT peptide array binding signal intensity
1,B1,9.25 ± 3.9

# Biological target: ScCyk3
# Assay: as above
# How it was run: as §1
row,Binder,SPOT peptide array binding signal intensity
1,B1,110 ± 25

# Biological target: ScFus1
# Assay: as above
# How it was run: as §1
row,Binder,SPOT peptide array binding signal intensity
1,B1,143 ± 42

# Biological target: ScHof1
# Assay: as above
# How it was run: as §1
row,Binder,SPOT peptide array binding signal intensity
1,B1,≤ 0

# Biological target: ScHse1
# Assay: as above
# How it was run: as §1
row,Binder,SPOT peptide array binding signal intensity
1,B1,701 ± 130

# Biological target: ScLsb1
# Assay: as above
# How it was run: as §1
row,Binder,SPOT peptide array binding signal intensity
1,B1,33.2 ± 7.8

# Biological target: ScLsb2
# Assay: as above
# How it was run: as §1
row,Binder,SPOT peptide array binding signal intensity
1,B1,11.8 ± 1.1

# Biological target: ScLsb3
# Assay: as above
# How it was run: as §1
row,Binder,SPOT peptide array binding signal intensity
1,B1,2420 ± 260

# Biological target: ScLsb4
# Assay: as above
# How it was run: as §1
row,Binder,SPOT peptide array binding signal intensity
1,B1,70.5 ± 9.2

# Biological target: ScMyo3
# Assay: as above
# How it was run: as §1
row,Binder,SPOT peptide array binding signal intensity
1,B1,2.62 ± 2.3

# Biological target: ScMyo5
# Assay: as above
# How it was run: as §1
row,Binder,SPOT peptide array binding signal intensity
1,B1,2.88 ± 1.9

# Biological target: ScNbp2
# Assay: as above
# How it was run: as §1
row,Binder,SPOT peptide array binding signal intensity
1,B1,275 ± 49

# Biological target: ScPex13
# Assay: as above
# How it was run: as §1
row,Binder,SPOT peptide array binding signal intensity
1,B1,8.5 ± 12

# Biological target: ScRvs167
# Assay: as above
# How it was run: as §1
row,Binder,SPOT peptide array binding signal intensity
1,B1,230.2 ± 2.2

# Biological target: ScSho1
# Assay: as above
# How it was run: as §1
row,Binder,SPOT peptide array binding signal intensity
1,B1,258 ± 32

# Biological target: ScSla1-D1-D2
# Assay: as above
# How it was run: as §1
row,Binder,SPOT peptide array binding signal intensity
1,B1,953 ± 160

# Biological target: ScSla1-D3
# Assay: as above
# How it was run: as §1
row,Binder,SPOT peptide array binding signal intensity
1,B1,36.2 ± 41

# Biological target: SpAbp1-D1
# Assay: as above
# How it was run: as §1
row,Binder,SPOT peptide array binding signal intensity
1,B1,384 ± 320

# Biological target: SpBbc1
# Assay: as above
# How it was run: as §1
row,Binder,SPOT peptide array binding signal intensity
1,B1,5.75 ± 1.1

# Biological target: SpBzz1-D1
# Assay: as above
# How it was run: as §1
row,Binder,SPOT peptide array binding signal intensity
1,B1,236 ± 150

# Biological target: SpBzz1-D2
# Assay: as above
# How it was run: as §1
row,Binder,SPOT peptide array binding signal intensity
1,B1,≤ 0

# Biological target: SpCyk3
# Assay: as above
# How it was run: as §1
row,Binder,SPOT peptide array binding signal intensity
1,B1,5.75 ± 4.6

# Biological target: SpHof1
# Assay: as above
# How it was run: as §1
row,Binder,SPOT peptide array binding signal intensity
1,B1,183 ± 6

# Biological target: SpHof1-2
# Assay: as above
# How it was run: as §1
row,Binder,SPOT peptide array binding signal intensity
1,B1,17 ± 8.5

# Biological target: SpHof1-3
# Assay: as above
# How it was run: as §1
row,Binder,SPOT peptide array binding signal intensity
1,B1,319 ± 74

# Biological target: SpHse1
# Assay: as above
# How it was run: as §1
row,Binder,SPOT peptide array binding signal intensity
1,B1,172 ± 74

# Biological target: SpLsb1
# Assay: as above
# How it was run: as §1
row,Binder,SPOT peptide array binding signal intensity
1,B1,33.8 ± 4.6

# Biological target: SpLsb4
# Assay: as above
# How it was run: as §1
row,Binder,SPOT peptide array binding signal intensity
1,B1,2990 ± 950

# Biological target: SpMyo1
# Assay: as above
# How it was run: as §1
row,Binder,SPOT peptide array binding signal intensity
1,B1,3.25 ± 2.5

# Biological target: SpNbp2
# Assay: as above
# How it was run: as §1
row,Binder,SPOT peptide array binding signal intensity
1,B1,109 ± 68

# Biological target: SpPex13
# Assay: as above
# How it was run: as §1
row,Binder,SPOT peptide array binding signal intensity
1,B1,5.5 ± 2.1

# Biological target: SpRvs167
# Assay: as above
# How it was run: as §1
row,Binder,SPOT peptide array binding signal intensity
1,B1,195 ± 91

# Biological target: SpSla1-D1-D2
# Assay: as above
# How it was run: as §1
row,Binder,SPOT peptide array binding signal intensity
1,B1,10.2 ± 3.9

# Biological target: SpSla1-D3
# Assay: as above
# How it was run: as §1
row,Binder,SPOT peptide array binding signal intensity
1,B1,2.5 ± 0.71
